PubChem BioAssay (EPA / NIEHS)
Records with an inconclusive call do not appear. Active and inactive are the calls of the source. The calls were made as follows, unless noted: active = hit-call score of the fitted dose curve at least 0.9, where 1 is the maximum; inactive = score below 0.9.

What was measured:
[1] = target: Paired box protein Pax-6 (Homo sapiens) (UniProt P26367); assay: ATG_Pax6_CIS: Attagene CIS-FACTORIAL HepG2 Assay for human Paired Box 6 (PAX6) (AID 2282956); conditions: HepG2 CIS-FACTORIAL PAX6 reporter transcription, RNA readout; actives raise or lower the signal
How it was run: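 DMSO-referenced bidirectional fits of reporter mRNA fluorescence; HepG2 with transient cis-promoter MRTUs, 24 h post-dose, RT-PCR plus capillary electrophoresis detection.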

[2] = ATG_PXRE_CIS: Attagene CIS-FACTORIAL HepG2 Assay for human Pregnane X Receptor Element (PXRE) (AID 2282957); conditions: HepG2 Attagene CIS-FACTORIAL PXRE reporter, mRNA; actives raise or lower the signal
How it was run: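 Fluorescent capillary electrophoresis of amplified reporter cDNA gave the signal, collected 24 h after dosing HepG2 cells that held transfected cis-element reporter constructs.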

[3] = ATG_RORE_CIS: Attagene CIS-FACTORIAL HepG2 Assay for human RAR-related Orphan Receptor Element (RORE) (AID 2282959); conditions: HepG2 Attagene cis-factorial RORE reporter, mRNA; actives raise or lower the signal
How it was run: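 Transfect HepG2 with MRTUs; treat 24 h; extract RNA; RT with oligo(dT); PCR with reporter-specific primers; 6-FAM primer extension; HpaI digest 2 h at 37 C; capillary electrophoresis. Fit vs DMSO, bidirectional.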

[4] = ATG_Sox_CIS: Attagene CIS-FACTORIAL HepG2 Assay for human SRY-box transcription factor (SOX) (AID 2282960); conditions: HepG2 Attagene cis-factorial SOX reporter, mRNA; actives raise or lower the signal
How it was run: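 Fluorescence-labelled cDNA fragments from reporter transcripts, sized by CE, give the signal. Cells: HepG2, transiently transfected with cis-regulated reporter units. Exposure 24 h; DMSO negative control; bidirectional curve fitting.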

[5] = target: Transcription factor Sp1 (Homo sapiens) (UniProt P08047); assay: ATG_Sp1_CIS: Attagene CIS-FACTORIAL HepG2 Assay for human Specificity Protein 1 (Sp1) (AID 2282961); conditions: HepG2 Sp1 cis-reporter transcription, actives raise or lower the signal
How it was run: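 Chemicals are dosed onto HepG2 cells transfected with multiple cis-promoter reporter constructs, and after 24 h reporter RNA is reverse-transcribed, PCR-amplified and resolved by capillary electrophoresis for fluorescence quantitation; activity is scored up or down against DMSO.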

[6] = ATG_SREBP_CIS: Attagene CIS-FACTORIAL HepG2 Assay for human Sterol Regulatory Element Binding (SREBP) (AID 2282962); conditions: HepG2 Attagene cis-factorial SREBP reporter, mRNA; actives raise or lower the signal
How it was run: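 In this cis-format assay, HepG2 liver cells express reporters controlled by promoter elements responsive to native transcription factors. Exposure lasts 24 h; reporter mRNA fluorescence from capillary electrophoresis gives the signal, fitted bidirectionally against DMSO.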

[7] = target: Signal transducer and activator of transcription 3 (Homo sapiens) (UniProt P40763); assay: ATG_STAT3_CIS: Attagene CIS-FACTORIAL HepG2 Assay for human Signal Transducer and Activator of Transcription 3 (STAT3) (AID 2282963); conditions: HepG2, Attagene cis-factorial STAT3 reporter transcription; actives raise or lower the signal
How it was run: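 Uses human liver HepG2 transiently carrying cis-regulated reporter transcription units. Following 24 h dosing, reporter mRNA induction was detected by RT-PCR and capillary electrophoresis, analysed bidirectionally versus DMSO.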

[8] = ATG_TA_CIS: Attagene CIS-FACTORIAL HepG2 Assay for human TA Basal Promoter (AID 2282964); conditions: HepG2 Attagene CIS-factorial TA basal promoter reporter; actives raise or lower the signal
How it was run: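 Transfected HepG2, 24 h compound exposure; RNA → RT-PCR → FAM primer extension → HpaI cut → CE fluorescence. Gain/loss-of-signal fitted against DMSO negative control. Background-control readout.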

[9] = ATG_TCF_b_cat_CIS: Attagene CIS-FACTORIAL HepG2 Assay for human T-Cell-Factor with beta-catenin (TCF/b-cat) (AID 2282965); conditions: HepG2 TCF/beta-catenin cis-reporter transcription, actives raise or lower the signal
How it was run: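 Using capillary electrophoresis as the read-out, labelled reporter cDNA fragments from transiently transfected HepG2 were sized and quantified. Exposure lasted 24 hours; activity in either direction was referenced to DMSO.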

[10] = ATG_TAL_CIS: Attagene CIS-FACTORIAL HepG2 Assay for human TAL Basal Promoter (AID 2282966); conditions: HepG2 Attagene cis-factorial TAL promoter reporter; actives raise or lower the signal;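 also: background control endpoint measuring basal TAL promoter reporter mRNA not a specific factor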
How it was run: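 Transiently transfected HepG2 (cis-regulated reporter units), 24 h treatment, mRNA read by fluorescent CE after RT-PCR; bidirectional fit, DMSO baseline.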

[11] = ATG_TGFb_CIS: Attagene CIS-FACTORIAL HepG2 Assay for human Transforming Growth Factor (TGF) (AID 2282967); conditions: HepG2 Attagene CIS TGFb reporter, mRNA transcription; actives raise or lower the signal
How it was run: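 Readout: fluorescently labeled reporter cDNA fragments resolved by capillary electrophoresis after RT-PCR. Transfected HepG2 cells dosed for 24 h; endogenous TF activity at TGFB1-linked cis element; gain or loss fitted relative to DMSO.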

[12] = target: X-box-binding protein 1 (Homo sapiens) (UniProt P17861); assay: ATG_Xbp1_CIS: Attagene CIS-FACTORIAL HepG2 Assay for human X-box Binding Protein 1 (XBP1) (AID 2282972); conditions: HepG2 XBP1 cis-element reporter, Attagene multiplex; actives raise or lower the signal
How it was run: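 Changes in reporter transcript abundance, read by RT-PCR and capillary electrophoresis, reflect endogenous transcription factor activity. Transfected HepG2 cells received compound for 24 hours; DMSO defined baseline for bidirectional analysis.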

[13] = ATG_GAL4_TRANS: Attagene TRANS-FACTORIAL HepG2 Assay for GAL4 (Internal Marker) (AID 2282976; active = hit-call score of the fitted dose curve at least 0.9, where 1 is the maximum); conditions: HepG2 Attagene TRANS GAL4 internal marker reporter
How it was run: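 HepG2 cells transiently transfected with multiplexed GAL4-UAS reporter constructs were dosed for 24 h. Reporter mRNA was measured by RT-PCR, 6-FAM primer extension, HpaI digestion and capillary electrophoresis, and gain of signal was fitted relative to DMSO.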

[14] = ATG_PPRE_CIS: Attagene CIS-FACTORIAL HepG2 Assay for human Peroxisome Proliferator-activated Response Element (PPRE) (AID 2282958); conditions: HepG2 PPRE cis-element reporter, Attagene transcription factor profiling; actives raise or lower the signal
How it was run: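 DMSO served as negative control and baseline for bidirectional curve fitting. Signal came from PPRE-regulated reporter mRNA in HepG2 cells, measured 24 h post-dosing by RT-PCR, 6-FAM primer extension and capillary electrophoresis.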

[15] = ATG_M_19_TRANS: Attagene TRANS-FACTORIAL HepG2 Assay for M19 Transcription Factor (Internal Marker) (AID 2282974; active = hit-call score of the fitted dose curve at least 0.9, where 1 is the maximum); conditions: HepG2 Attagene TRANS-FACTORIAL M19 internal marker reporter
How it was run: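 Multiplexed TRANS format: HepG2 liver cells bearing transient GAL4-UAS reporter units, chemical treatment 24 h, reporter transcripts quantified by RT-PCR plus capillary electrophoresis. DMSO defines baseline.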

[16] = ATG_VDRE_CIS: Attagene CIS-FACTORIAL HepG2 Assay for human Vitamin D Receptor Element (VDRE) (AID 2282968); conditions: HepG2 VDRE cis-reporter transcription, actives raise or lower the signal
How it was run: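 Transfected HepG2 reporter cells, chemical treatment 24 h. RNA isolated, cDNA amplified with reporter-specific primers, products analysed by capillary electrophoresis. Endpoint fitted in both directions versus DMSO.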

[17] = target: Nuclear receptor subfamily 1 group I member 3 (Homo sapiens) (UniProt Q14994); assay: ATG_CAR_TRANS: Attagene TRANS-FACTORIAL HepG2 Assay for human Constitutive Androstane Receptor (CAR) (AID 2282969; active = hit-call score of the fitted dose curve at least 0.9, where 1 is the maximum;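 also: activators raise reporter mRNA above DMSO so AC50 marks induction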); conditions: HepG2 Attagene TRANS-FACTORIAL CAR reporter
How it was run: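 Steps: transient transfection of HepG2 with multiple GAL4-UAS reporter units; 24 h compound incubation; RNA isolation, RT-PCR, 6-FAM primer extension, HpaI digest; capillary electrophoresis. Gain-of-signal relative to DMSO negative control.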

[18] = target: Estrogen receptor (Homo sapiens) (UniProt P03372); assay: ATG_ERa_TRANS: Attagene TRANS-FACTORIAL HepG2 Assay for human Estrogen Receptor alpha (ERa) (AID 2282970; active = hit-call score of the fitted dose curve at least 0.9, where 1 is the maximum); conditions: HepG2 Attagene TRANS ERa GAL4 reporter, mRNA
How it was run: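 One of 30 multiplexed endpoints from a HepG2 TRANS system, this one reports ERa-Gal4-driven reporter mRNA. Transcripts were quantified 24 hours post-dosing by fluorescent RT-PCR and capillary electrophoresis, with activity scored as induction over DMSO.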

[19] = target: Estrogen-related receptor gamma (Homo sapiens) (UniProt P62508); assay: ATG_ERRg_TRANS: Attagene TRANS-FACTORIAL HepG2 Assay for human Estrogen-Related Receptor gamma (ERRg) (AID 2282977; active = hit-call score of the fitted dose curve at least 0.9, where 1 is the maximum;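 also: hits increase reporter signal over DMSO so potencies reflect activators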); conditions: HepG2 Attagene TRANS reporter, ERRg transactivation
How it was run: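 Readout: fluorescent reporter-mRNA fragments resolved by capillary electrophoresis after RT-PCR and HpaI cut. Cells: transiently transfected HepG2 carrying GAL4-UAS reporters driven by exogenous NR-Gal4 chimeras, dosed 24 h. Activity fitted upward relative to DMSO baseline.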

[20] = target: Steroid hormone receptor ERR1 (Homo sapiens) (UniProt P11474); assay: ATG_ERRa_TRANS: Attagene TRANS-FACTORIAL HepG2 Assay for human Estrogen-Related Receptor alpha (ERRa) (AID 2282971; active = hit-call score of the fitted dose curve at least 0.9, where 1 is the maximum); conditions: HepG2 Attagene TRANS reporter, ERRa transactivation
How it was run: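 HepG2 cells transiently transfected with multiplexed GAL4-UAS reporter units reading chimeric ERRa-Gal4 activity; 24 h compound exposure. Reporter mRNA measured by RT-PCR, 6-FAM labelling, HpaI digest and capillary electrophoresis; gain of signal fitted versus DMSO baseline.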

Measured: AC50

Nuclear receptor subfamily 1 group I member 3 (Homo sapiens), sequence (Q14994 whole entry, looked up, the tested form may be a part): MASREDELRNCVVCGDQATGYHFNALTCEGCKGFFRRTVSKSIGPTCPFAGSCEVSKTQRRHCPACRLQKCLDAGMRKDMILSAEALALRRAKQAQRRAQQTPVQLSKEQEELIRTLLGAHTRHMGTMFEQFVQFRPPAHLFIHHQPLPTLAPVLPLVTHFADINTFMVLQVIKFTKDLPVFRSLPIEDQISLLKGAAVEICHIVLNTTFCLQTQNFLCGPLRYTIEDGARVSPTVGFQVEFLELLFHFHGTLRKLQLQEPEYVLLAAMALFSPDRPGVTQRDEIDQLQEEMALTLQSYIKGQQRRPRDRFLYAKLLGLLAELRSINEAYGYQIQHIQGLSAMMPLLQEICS
Transcription factor Sp1 (Homo sapiens), sequence (P08047 whole entry, looked up): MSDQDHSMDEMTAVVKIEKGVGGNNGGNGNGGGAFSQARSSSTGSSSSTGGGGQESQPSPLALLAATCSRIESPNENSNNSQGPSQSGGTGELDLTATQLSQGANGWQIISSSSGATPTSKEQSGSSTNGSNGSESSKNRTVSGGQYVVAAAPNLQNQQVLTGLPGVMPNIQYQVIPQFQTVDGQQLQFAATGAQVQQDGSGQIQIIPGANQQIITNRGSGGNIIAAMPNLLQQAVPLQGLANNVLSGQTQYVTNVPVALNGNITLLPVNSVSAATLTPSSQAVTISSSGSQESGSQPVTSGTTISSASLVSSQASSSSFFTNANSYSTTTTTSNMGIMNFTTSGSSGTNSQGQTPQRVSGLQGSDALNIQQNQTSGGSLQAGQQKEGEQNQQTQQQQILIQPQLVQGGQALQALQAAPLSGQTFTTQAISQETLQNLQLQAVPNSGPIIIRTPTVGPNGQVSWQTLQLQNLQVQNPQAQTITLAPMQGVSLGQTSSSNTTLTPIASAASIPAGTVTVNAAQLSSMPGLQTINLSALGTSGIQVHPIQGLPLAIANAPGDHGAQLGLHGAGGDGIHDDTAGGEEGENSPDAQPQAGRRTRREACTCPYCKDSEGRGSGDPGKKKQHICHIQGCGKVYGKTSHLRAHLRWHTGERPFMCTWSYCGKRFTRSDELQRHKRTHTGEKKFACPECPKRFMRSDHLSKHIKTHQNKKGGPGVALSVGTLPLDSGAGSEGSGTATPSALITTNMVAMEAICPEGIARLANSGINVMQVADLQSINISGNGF
Paired box protein Pax-6 (Homo sapiens), sequence (P26367 whole entry, looked up): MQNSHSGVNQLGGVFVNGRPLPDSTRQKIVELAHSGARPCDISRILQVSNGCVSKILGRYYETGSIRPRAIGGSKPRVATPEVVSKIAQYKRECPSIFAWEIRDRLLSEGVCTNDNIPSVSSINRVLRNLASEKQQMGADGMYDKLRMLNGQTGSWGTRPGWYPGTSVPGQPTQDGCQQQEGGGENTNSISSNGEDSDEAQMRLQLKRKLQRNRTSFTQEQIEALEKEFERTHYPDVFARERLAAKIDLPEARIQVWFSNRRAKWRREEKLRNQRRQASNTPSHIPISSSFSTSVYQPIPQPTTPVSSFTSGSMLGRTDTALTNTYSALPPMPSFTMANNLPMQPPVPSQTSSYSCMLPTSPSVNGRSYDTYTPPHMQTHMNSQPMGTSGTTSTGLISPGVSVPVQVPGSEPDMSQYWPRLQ
Estrogen receptor (Homo sapiens), sequence (P03372 whole entry, looked up, the tested form may be a part): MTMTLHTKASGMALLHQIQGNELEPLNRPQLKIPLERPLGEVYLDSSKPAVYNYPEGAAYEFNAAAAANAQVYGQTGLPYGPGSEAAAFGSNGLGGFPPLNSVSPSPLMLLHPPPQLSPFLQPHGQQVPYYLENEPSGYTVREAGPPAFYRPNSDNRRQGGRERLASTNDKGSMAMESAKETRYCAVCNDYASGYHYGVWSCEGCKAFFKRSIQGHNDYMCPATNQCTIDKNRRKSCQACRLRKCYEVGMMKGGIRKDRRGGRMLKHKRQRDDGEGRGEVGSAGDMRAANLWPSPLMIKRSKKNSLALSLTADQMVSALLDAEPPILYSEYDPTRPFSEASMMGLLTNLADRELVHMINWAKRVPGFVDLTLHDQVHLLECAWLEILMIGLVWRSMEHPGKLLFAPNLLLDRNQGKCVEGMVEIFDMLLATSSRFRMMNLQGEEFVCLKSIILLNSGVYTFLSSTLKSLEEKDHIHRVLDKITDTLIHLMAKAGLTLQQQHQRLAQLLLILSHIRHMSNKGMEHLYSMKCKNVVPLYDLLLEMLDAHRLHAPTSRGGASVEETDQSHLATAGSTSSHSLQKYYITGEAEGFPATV
Signal transducer and activator of transcription 3 (Homo sapiens), sequence (P40763 whole entry, looked up): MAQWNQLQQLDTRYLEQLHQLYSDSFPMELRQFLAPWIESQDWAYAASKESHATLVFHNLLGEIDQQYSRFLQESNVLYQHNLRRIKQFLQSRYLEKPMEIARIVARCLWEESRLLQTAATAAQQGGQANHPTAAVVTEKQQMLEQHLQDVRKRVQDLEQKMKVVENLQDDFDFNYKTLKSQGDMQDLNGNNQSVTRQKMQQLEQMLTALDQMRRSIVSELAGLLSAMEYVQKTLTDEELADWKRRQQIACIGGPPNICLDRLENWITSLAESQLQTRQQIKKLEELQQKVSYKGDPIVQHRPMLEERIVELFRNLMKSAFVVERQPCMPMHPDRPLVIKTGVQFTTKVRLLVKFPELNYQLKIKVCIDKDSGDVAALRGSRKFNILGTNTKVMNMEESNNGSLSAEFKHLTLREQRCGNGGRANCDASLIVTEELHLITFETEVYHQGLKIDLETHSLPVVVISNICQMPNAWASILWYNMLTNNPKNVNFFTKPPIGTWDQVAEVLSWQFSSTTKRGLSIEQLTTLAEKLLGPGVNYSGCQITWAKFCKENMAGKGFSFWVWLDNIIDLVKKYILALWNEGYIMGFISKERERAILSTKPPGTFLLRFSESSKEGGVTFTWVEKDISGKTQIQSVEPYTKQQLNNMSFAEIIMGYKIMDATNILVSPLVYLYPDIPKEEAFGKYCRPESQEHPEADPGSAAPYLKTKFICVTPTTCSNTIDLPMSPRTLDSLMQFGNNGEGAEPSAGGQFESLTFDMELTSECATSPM
Estrogen-related receptor gamma (Homo sapiens), sequence (P62508 whole entry, looked up, the tested form may be a part): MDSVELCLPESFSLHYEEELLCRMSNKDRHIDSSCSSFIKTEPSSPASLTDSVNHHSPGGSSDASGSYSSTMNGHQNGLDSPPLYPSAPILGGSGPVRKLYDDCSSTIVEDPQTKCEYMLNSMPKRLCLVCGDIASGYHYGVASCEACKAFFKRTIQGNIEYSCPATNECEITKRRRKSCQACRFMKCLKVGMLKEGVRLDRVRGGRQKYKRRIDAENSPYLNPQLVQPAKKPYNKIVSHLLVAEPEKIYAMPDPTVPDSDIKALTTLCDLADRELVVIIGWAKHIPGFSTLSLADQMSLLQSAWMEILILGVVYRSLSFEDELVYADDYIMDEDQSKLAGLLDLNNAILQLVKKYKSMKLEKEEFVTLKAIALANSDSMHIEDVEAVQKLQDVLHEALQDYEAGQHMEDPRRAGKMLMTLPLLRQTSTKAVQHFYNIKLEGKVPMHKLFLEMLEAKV
Steroid hormone receptor ERR1 (Homo sapiens), sequence (P11474 whole entry, looked up, the tested form may be a part): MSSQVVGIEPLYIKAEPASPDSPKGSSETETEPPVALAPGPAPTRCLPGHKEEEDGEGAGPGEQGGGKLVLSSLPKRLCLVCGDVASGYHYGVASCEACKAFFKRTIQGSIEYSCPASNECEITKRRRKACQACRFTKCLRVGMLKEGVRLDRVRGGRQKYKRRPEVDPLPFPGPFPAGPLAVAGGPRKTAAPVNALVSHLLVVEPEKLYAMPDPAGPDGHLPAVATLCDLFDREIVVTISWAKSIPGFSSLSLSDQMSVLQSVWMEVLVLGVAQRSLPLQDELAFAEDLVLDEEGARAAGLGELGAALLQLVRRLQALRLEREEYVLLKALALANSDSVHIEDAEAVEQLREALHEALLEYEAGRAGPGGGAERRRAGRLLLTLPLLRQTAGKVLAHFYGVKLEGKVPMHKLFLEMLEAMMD
X-box-binding protein 1 (Homo sapiens), sequence (P17861 whole entry, looked up): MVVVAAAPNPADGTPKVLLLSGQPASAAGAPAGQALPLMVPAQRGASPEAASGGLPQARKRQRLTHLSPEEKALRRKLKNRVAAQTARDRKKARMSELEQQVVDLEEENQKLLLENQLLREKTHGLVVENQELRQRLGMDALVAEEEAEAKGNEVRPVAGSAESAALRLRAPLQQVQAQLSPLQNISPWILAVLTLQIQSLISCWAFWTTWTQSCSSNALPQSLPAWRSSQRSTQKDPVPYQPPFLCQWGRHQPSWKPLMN

C=C(C)[C@@H]1CC[C@@H](C)C[C@@H]1O
not listed: [14] | [15] | [16] | [17] | [18] | [19] | [20]
inactive: all other assays above

CCC(C)(O)CCC=C(C)C (configuration not stated)
not listed: [3] | [13] | [16] | [17] | [18] | [19] | [20]
inactive: all other assays above

CC(C)c1ccc(C(C)C)cc1
active: [6] 152 µM | [11] 171 µM
not listed: [13] | [14] | [19] | [20]
inactive: all other assays above

C/C=C(\C)C(=O)OCc1ccccc1
not listed: [12] | [14] | [15] | [17] | [18] | [20]
inactive: all other assays above

CC1(C)OC[C@@H]2O[C@@]3(C(=O)O)OC(C)(C)O[C@H]3[C@@H]2O1
not listed: [14] | [18] | [19] | [20]
inactive: all other assays above

Fc1c(F)c(F)c(Br)c(F)c1F
active: [2] 46.5 µM
not listed: [3] | [5] | [13] | [18] | [19] | [20]
inactive: all other assays above

COC(=O)c1ccc(C)cc1
active: [2] 11.1 µM
not listed: [14] | [15] | [16] | [19] | [20]
inactive: all other assays above

OCCOCCOCCOCCO
active: [2] 29.4 µM
not listed: [13] | [14] | [15] | [17] | [19] | [20]
inactive: all other assays above

O=[N+]([O-])c1cc(C(F)(F)F)ccc1Cl
active: [2] 12.7 µM
not listed: [13] | [14] | [15] | [16] | [18] | [19]
inactive: all other assays above

CCC(O)CO (configuration not stated)
active: [2] 0.0826 µM
not listed: [3] | [8] | [12] | [19] | [20]
inactive: all other assays above

S=C(S)NCCNC(=S)S
not listed: [12] | [14] | [15] | [17] | [18] | [19] | [20]
inactive: all other assays above

O=c1cc(-c2ccccc2)oc2cc(O)cc(O)c12
active: [14] 4.28 µM
inactive: [1] | [2] | [4] | [7] | [8] | [9] | [10] | [11] | [12] | [15]

C=CC(=O)OCCOCCOCC
active: [1] 68.4 µM | [2] 27 µM | [12] 135 µM
not listed: [13] | [14] | [16] | [17] | [18] | [20]
inactive: all other assays above

CC(=O)/C=C/C1=C(C)CCCC1(C)C
active: [2] 1.42 µM | [16] 3.58 µM
not listed: [13] | [14] | [15] | [17] | [19] | [20]
inactive: all other assays above

CCCCCCCCC=O
not listed: [14] | [15] | [17] | [18]
inactive: all other assays above

CCCCCCCCCCCCCC(=O)O
not listed: [6] | [14] | [15] | [17] | [18] | [20]
inactive: all other assays above

CC(C)(C#N)c1cc(Cn2cncn2)cc(C(C)(C)C#N)c1
active: [2] 14.8 µM
not listed: [5] | [14] | [15] | [17] | [18] | [19]
inactive: all other assays above

O=[N+]([O-])c1ccc(C=Cc2ccc([N+](=O)[O-])cc2S(=O)(=O)O)c(S(=O)(=O)O)c1
not listed: [4] | [11] | [12] | [13] | [14] | [17] | [19] | [20]
inactive: all other assays above

COc1ccc(OC)c(OC)c1
not listed: [7] | [14] | [15] | [19] | [20]
inactive: all other assays above
